Results published in PubChem BioAssay AID1839 (Johns Hopkins Ion Channel Center, 2009).
Screen size: about 2,400 compounds; about 220 (9.2%) were called active.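 How the source made its calls: active means signal change above the mean of dofetilide-free buffer controls plus 3 SD, so a positive margin; inactive means the rest.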 The sample as a whole holds a higher share of actives than the screen did.

Experiment: nonspecific flux effects in parental CHO-K1, confirmation, counter-screen for hERG block protection project, cell-based, CHO-K1 parental line, FluxOR thallium flux (AID 1839);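 further: compounds applied alone with no dofetilide to cells lacking hERG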
Conditions: CHO-K1 parental cells, FluxOR thallium flux fluorescence; at 10 µM

Row | SMILES | signal change vs control minus 3*SD hit threshold (margin above threshold, higher = more increase)
1 | CN1C(=O)/C(=C/c2ccc(Cl)s2)C(=O)NC1=S | -29.5% (inactive)
2 | CC/C(=C\C=C\[C@@H]1C=C[C@@H]2CCC[C@H]2[C@@H]1C(=O)c1ccc[nH]1)[C@@H]1O[C@@H]([C@@H](C)C(=O)O)CC[C@@H]1C | 83% (active)
3 | Cc1ccc(/C=C2\C(=O)NC(=S)N(c3ccc(F)cc3)C2=O)s1 | -30.1% (inactive)
4 | CCCCN1C(=O)/C(=C/c2ccc(N3CCCCCC3)cc2)C(=O)NC1=S | -36% (inactive)
5 | O=c1c2cc(Br)ccc2[nH]c(=S)n1-c1ccccc1 | -20.2% (inactive)
